The source of these data is PubChem BioAssay (NCI).

This is part of a sample that, as a whole, favours compounds with a hit. Of some 83,000 tested, about 20% had one in any assay.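 Interpretation: 100, growth as untreated; towards 0, rising growth inhibition; 0, no net growth; 0 to -100, cell death. Compounds scoring below 10 were considered active.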 A number with no mark means an inactive call. Active and inactive are the calls of the source.

Some test systems named below: SK-MEL-2 melanoma; EKVX NSCLC; SN12C renal; UO-31 renal; TK-10 renal; ACHN renal; CAKI-1 renal; A498 renal; CCRF-CEM leukemia; MOLT-4 leukemia.
What all share (assay): NCI-60 one-dose screen, 48 h (100 = growth as untreated, 0 = no growth, -100 = all killed)
Common to all, as to details: 10 µM unless noted

Regarding `COc1cc2oc(-c3cccc(NC(=O)[C@H](CC(N)=O)NC(=O)OC(C)(C)C)c3)cc(=O)c2c(OC)c1OC`, the growth is 103% in the test on SK-MEL-2 melanoma; 99.1% in the test on EKVX NSCLC; 96.9% in the test on SN12C renal; 80.1% in the test on UO-31 renal; 118% in the test on TK-10 renal; 80.7% with ACHN renal. Also, the growth was 84.5% with CAKI-1 renal, 93.8% in the test with A498 renal, 54.5% in the test with CCRF-CEM leukemia and 65.1% in the test on MOLT-4 leukemia.

For `CN(C)c1nc(NCCNS(=O)(=O)c2ccc(C(=O)/C=C/c3ccc(Cl)cc3)cc2)nc(Nc2ccc(F)cc2)n1`, the growth is -56.5% (active) in the test on SK-MEL-2 melanoma; 2.04% (active) with EKVX NSCLC; -97.7% (active) with SN12C renal; 5.91% (active) with UO-31 renal; -16.9% (active) with TK-10 renal; -24.9% (active) in the test on ACHN renal. In addition, the growth with CAKI-1 renal was -23.3% (active); with A498 renal it was 9.56% (active); in the test on CCRF-CEM leukemia, 5.38% (active); with MOLT-4 leukemia it was -12.2% (active).

With `CCCCSc1nc(Nc2ccc(S(N)(=O)=O)cc2)c(C#N)c(-c2ccc(Cl)cc2)n1`, the growth was 118% in the test on SK-MEL-2 melanoma; 34.7% in the test with EKVX NSCLC; -20.3% (active) in the test on SN12C renal; 14.6% in the test on UO-31 renal; 77.1% in the test with TK-10 renal; -66.9% (active) in the test with ACHN renal. In addition, the growth with CAKI-1 renal is 55%; in the test with A498 renal, 108%; in the test on CCRF-CEM leukemia, 95%; in the test on MOLT-4 leukemia it was 52.8%.

Regarding `OCNc1ccc(-n2cnc3cc(-c4ccc(O)cc4)ccc32)cc1C(F)(F)F`, the growth is 21.7% in the test with SK-MEL-2 melanoma; 34.7% with EKVX NSCLC; 19.7% with SN12C renal; 13.1% in the test with UO-31 renal; 46.6% with TK-10 renal; 12.2% in the test on ACHN renal. For the same molecule, the growth was 33.5% in the test on CAKI-1 renal, 74.9% in the test on A498 renal, 31.9% in the test on CCRF-CEM leukemia and 15% in the test with MOLT-4 leukemia.

Consider `CC(/C=C1\SC(=S)N(CCCC(=O)NC(CC(C)C)C(=O)O)C1=O)=C\c1ccccc1` (stereo not given), for which the growth with SK-MEL-2 melanoma was 101%; with EKVX NSCLC, 101%; in the test with SN12C renal, 90.2%; with UO-31 renal it was 64.4%; with TK-10 renal, 131%; in the test on ACHN renal, 54.1%. The growth was 79.5% in the test with CAKI-1 renal, 145% with A498 renal, 89.7% with CCRF-CEM leukemia and 54.9% with MOLT-4 leukemia.

With `Cc1ccc2c(N)c(C(=O)Nc3ccc(-c4ccccc4)cc3)sc2n1`, the growth is 58.9% in the test with SK-MEL-2 melanoma; 22.7% in the test on EKVX NSCLC; 65.1% in the test on SN12C renal; 56.1% with UO-31 renal; 75.3% in the test on TK-10 renal; 60.1% in the test on ACHN renal. Besides, the growth with CAKI-1 renal was 59.4%; in the test on A498 renal, 114%; in the test with CCRF-CEM leukemia it was 55.4%; in the test with MOLT-4 leukemia, 50.9%.

`Cc1c(C(=O)NNC(=O)c2ccc(Cl)cc2)nnn1-c1ccc(Br)cc1`: the growth with SK-MEL-2 melanoma is 107%; with EKVX NSCLC, 99.4%; in the test with SN12C renal it was 102%; with UO-31 renal, 75.9%; in the test on TK-10 renal, 95.4%; with ACHN renal, 102%. Also, the growth in the test on CAKI-1 renal is 87.9%; with A498 renal, 139%; in the test on CCRF-CEM leukemia, 90.3%; in the test on MOLT-4 leukemia, 85.4%.

Consider `O=c1c2ccccc2nc(-c2ccccc2)n1/N=C/c1ccc2ccccc2c1`, for which the growth was 116% in the test on SK-MEL-2 melanoma; 80.3% in the test with EKVX NSCLC; 52.5% in the test with SN12C renal; 58.5% in the test on UO-31 renal; 72.9% in the test on TK-10 renal; 42.5% in the test on ACHN renal. The growth is 48.5% in the test on CAKI-1 renal, 94.6% with A498 renal, 51.9% in the test on CCRF-CEM leukemia and 19.5% with MOLT-4 leukemia.

On to `Cc1ccc(-c2nc(C#N)c(S(=O)(=O)N3CCN(S(=O)(=O)c4ccc(Cl)cc4)CC3)o2)cc1`, for which the growth with SK-MEL-2 melanoma was 95.7%; in the test on EKVX NSCLC, 99%; with SN12C renal, 93.4%; in the test on UO-31 renal it was 97.3%; in the test on TK-10 renal, 117%; in the test with ACHN renal, 43.8%. For the same molecule, the growth is 94.1% in the test on CAKI-1 renal, 107% with A498 renal, 13.1% in the test with CCRF-CEM leukemia and 75.7% in the test with MOLT-4 leukemia.

Consider `Cc1c(C(=O)NNC(=O)Nc2ccc(Cl)cc2)nnn1-c1ccc(Br)cc1`, for which the growth in the test with SK-MEL-2 melanoma was 109%; in the test with EKVX NSCLC, 88%; in the test with SN12C renal it was 103%; in the test on UO-31 renal, 75.7%; in the test on TK-10 renal, 96.1%; in the test with ACHN renal, 99.7%. Also, the growth is 83.9% in the test on CAKI-1 renal, 99.8% in the test on A498 renal, 89% in the test with CCRF-CEM leukemia and 83.5% with MOLT-4 leukemia.

As for `CC1(C)CC[C@]2(C(=O)O)CC[C@]3(C)C(=CCC4[C@@]5(C)C[C@@H](O)[C@@H]6OC(c7ccccc7Br)OC[C@@]6(C)C5CC[C@]43C)C2C1` (stereo not given in full), the growth was -1.06% (active) in the test with SK-MEL-2 melanoma; 18.4% in the test with EKVX NSCLC; 14.9% with SN12C renal; 15.5% with UO-31 renal; 21% in the test with TK-10 renal; 9.85% (active) with ACHN renal. The growth was 14.6% in the test with CAKI-1 renal, 23.7% in the test on A498 renal, 13.1% with CCRF-CEM leukemia and 10.5% with MOLT-4 leukemia.

For `COc1ccc(C(=O)/C=C/c2ccc(Oc3nc(Nc4ccc(F)cc4)nc(N(C)C)n3)c(OC)c2)cc1`, the growth in the test with SK-MEL-2 melanoma is -8.47% (active); in the test with EKVX NSCLC, 75.6%; with SN12C renal it was 32.2%; in the test on UO-31 renal, 42.9%; with TK-10 renal it was 95.7%; with ACHN renal, 36.9%. Moreover, the growth was 49% in the test with CAKI-1 renal, 78.3% in the test with A498 renal, 19.2% in the test with CCRF-CEM leukemia and 10.8% in the test with MOLT-4 leukemia.

Consider `Cn1cc(-c2cc3nc(-c4c[nH]c5ccc(Br)cc45)cc(N)n3n2)c2ccccc21`, for which the growth in the test on SK-MEL-2 melanoma is -86.5% (active); in the test with EKVX NSCLC it was -79.4% (active); in the test with SN12C renal, -73% (active); in the test with UO-31 renal, -97.7% (active); in the test on TK-10 renal, -90.3% (active); in the test on ACHN renal it was -98.4% (active). Besides, the growth in the test with CAKI-1 renal is -87.8% (active); in the test on A498 renal it was -25% (active); with CCRF-CEM leukemia it was -19.6% (active); in the test with MOLT-4 leukemia, -33.8% (active).

In the case of `Cc1ccc(S(=O)(=O)c2nc(S(=O)(=O)c3ccc(C)cc3)c(N3CCN(C)CC3)s2)cc1`, the growth is 49.4% in the test with SK-MEL-2 melanoma; 63.4% with EKVX NSCLC; 46.3% with SN12C renal; 69.5% with UO-31 renal; 125% in the test on TK-10 renal; 71.6% in the test with ACHN renal. Further, the growth is 60.9% in the test on CAKI-1 renal, 83.5% with A498 renal, 19.7% with CCRF-CEM leukemia and 30% in the test with MOLT-4 leukemia.
